These results are taken from PubChem BioAssay (NCATS).

Values without a mark were called inactive. Records with an inconclusive call do not appear. Active and inactive are the calls of the source. Unless noted, calls follow the shape of the dose curve; as a rule, active = well fitted curve in either direction with a large enough effect (not every such curve was filed as active); inconclusive = small, poorly fitted or top-dose-only effect, or another doubt; inactive = flat fitted curve, though single readings scatter.

Assay [1] deals with Lysosomal acid glucosylceramidase (Homo sapiens) (UniProt P04062). Nature of the assay: Glucocerebrosidase-p2 (AID 348; in the data active = potency below about 10 µM; also: potency is read from the fitted curve at half-maximal effect). The note with it: purified GBA, blue fluorogenic substrate, 40 min. Summed up:
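Normal human glucocerebrosidase (0.2 nM) with blue fluorogenic substrate (80 uM final) in citrate/phosphate pH 5.9 with 10mM sodium taurocholate, 0.01% tween-20; 40 min RT, NaOH/glycine stop; fluorescence Ex 365/Em 440; AC50 from a titration from 0.6 nM upwards.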

The nature of assay [2]: AP1 Signaling Pathway (AID 357). Also: % is scaled to controls: 0 for no effect and ±100 for the full control effect. The note with it: ME-180 AP-1-bla reporter, EGF-induced, beta-lactamase ratio, 5 h; at 7.69 µM (top of the series) unless noted. Summed up:
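First, ME-180 AP-1-bla cells were cultured overnight at 37 °C in low-serum Opti-MEM. Next, titrated compounds with EC50 EGF were incubated 5 hours. Finally, CCF4 was added for 2.5 hours and the 460/530 nm ratio recorded.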

Assay [3] deals with Cytochrome P450 1A2 (Homo sapiens) (UniProt P05177). Kind of assay: p450-cyp1a2 (AID 410; calls by dose curve; also: potency is read from the fitted curve at half-maximal effect;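 as to activity change, negative = inhibition: -100% = full effect of reference inhibitor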). The note with it: recombinant CYP1A2, luciferin-ME demethylation, luminescence; series mostly up to 11.4 µM. The gist of the method:
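Luminescent demethylation readout: Luciferin-ME (100uM, equal to Km) turned over by 20nM CYP1A2 for 60 min at room temperature after NADPH regeneration addition, following 10 min compound preincubation. Normalization used 57 uM furafylline as full inhibition.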

Assay [4] is described as follows: NFAT Signaling Pathway (AID 444).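 Also: carbachol stimulus at about its EC50 of 1 µM final; % is scaled to controls: 0 for no effect and ±100 for the full control effect.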 The note with it: Jurkat NFAT-bla M1, carbachol, beta-lactamase ratio, 5 h; at 7.69 µM (top of the series) unless noted. Summed up:
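Jurkat cells carrying an NFAT-driven β-lactamase reporter and co-transfected muscarinic M1 receptor were treated with compound plus carbachol (1 uM final, an EC50 level) for 5 h at 37 °C. CCF4 loading followed for 1 h at RT; 460/530 nm ratio gave %activity.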

Assay [5] is described as follows: Stat Signaling Pathway (AID 446).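 Also: ME-180 cervical cancer cells given 40 pM IL-6 alongside compound; SIE-controlled beta-lactamase reporter measured as 460/530 nm FRET emission ratio; % is scaled to controls: 0 for no effect and ±100 for the full control effect.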 The note with it: ME-180 SIE beta-lactamase reporter, IL-6 stimulated, 5 h; at 7.69 µM (top of the series) unless noted. Summed up: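 FRET read-out (405 nm excitation, 460/530 nm emission) of a beta-lactamase reporter under a STAT-inducible element in ME-180 cervical carcinoma cells. Cells with compound receive 40 pM IL-6 for 5 h. Values are normalised to AC90 stimulation and AC90 JAK-inhibitor controls.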

For assay [6], the target named is Glucocorticoid receptor (Homo sapiens) (UniProt P04150). Nature of the assay: GR-EFC Redistribution (AID 451; calls by dose curve; also: potency is read from the fitted curve at half-maximal effect). The note with it: CHO-K1 GR-EFC translocation, beta-gal luminescence, 2 h. The gist of the method:
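CHO-K1 cells stably expressing nuclear-localized β-gal enzyme acceptor and GR fused C-terminally to the enzyme donor fragment; ligand-driven nuclear translocation restores β-gal by complementation. Compounds titrated up to 46 uM final, 2 h at 37 °C; luminescence read.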

Assay [7] deals with Mitogen-activated protein kinase 10 (Mus musculus) (UniProt Q61831). Nature of the assay: JNK3 AlphaScreen Assay (AID 530).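 Also: kinase came from lysate of stimulated human HepG2 cells; % is scaled to controls: 0 for no effect and ±100 for the full control effect.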 The note with it: JNK3 lysate, c-Jun phosphorylation; series mostly up to 57.1 µM. The gist of the method: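 Phosphorylation of biotinylated GST-cJun(1-79) at Ser73 is measured by AlphaScreen proximity luminescence. Enzyme is JNK3 in HepG2 lysates activated with interleukin-1beta and tumor necrosis factor alpha; ATP is 10 uM final.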
In general terms: Bead proximity is the source of the signal in Alpha formats.

Assay [8] has as its target 3',5'-cyclic-AMP phosphodiesterase 4B (Homo sapiens) (UniProt Q07343). Nature of the assay: qHTS Assay for Inhibitors of PDE-IV (AID 607; active = well fitted activation curve with a large enough effect in the main read-out, with a control signal flat, not every such curve was filed as active; also: % of control where 0% means no effect). The note with it: HEK293 ACTOne CNG channel cells, membrane potential fluorescence; series mostly up to 22.9 µM. The gist of the method:
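Cell-based read-out of cAMP via a modified cyclic nucleotide-gated channel and membrane potential dye (535/590 nm) in HEK293 cells expressing PDE4 endogenously. Compounds tested up to 22.9 uM final; 100 uM RO 20-1724 reference.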

Assay [9] deals with Glucocorticoid receptor (Homo sapiens) (UniProt P04150). Nature of the assay: GR-GFP Redistribution (AID 450;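 active = compounds whose dose series gives a full or clear partial fitted curve of increased nuclear translocation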; also: potency is read from the fitted curve at half-maximal effect). The note with it: U2OS GR-GFP nuclear translocation, laser cytometry, 2 h.
For assay [10], the target named is Cytochrome P450 3A4 (Homo sapiens) (UniProt P08684). Kind of assay: qHTS Assay for Inhibitors and Substrates of Cytochrome P450 3A4 (AID 884; active = well fitted curve in the direction sought with a large enough effect; an effect the other way counts as inactive or inconclusive; also: potency is read from the fitted curve at half-maximal effect; nearly all actives have a fitted effect of over 50% in size). The note with it: recombinant CYP3A4, Luciferin-PPXE luminescence; series mostly up to 57.1 µM. The gist of the method: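 Luminescent readout of luciferin produced by CYP3A4 (20 nM) dealkylation of Luciferin-PPXE, 25 uM (its KM). NADPH-driven reaction ran 60 min at RT after 10 min compound preincubation; data scaled to 57 uM ketoconazole as 100% inhibition.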
A general note: In qHTS, concentration-response curves come from the screen itself.

For assay [11] the target is unchanged. Nature of the assay: qHTS Assay for Activators of Cytochrome P450 3A4 (AID 885; active = well fitted curve in the direction sought with a large enough effect; an effect the other way counts as inactive or inconclusive; also: nearly all actives have a fitted effect of over 65% in size). The note with it: recombinant CYP3A4, Luciferin-PPXE luminescence, 60 min; series mostly up to 57.1 µM. The gist of the method: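 Luminescent readout of luciferin formed from 25 uM Luciferin-PPXE (KM level) by 20 nM CYP3A4 in 200 mM KPO4, with 60 min NADPH-driven reaction at room temperature after 10 min compound exposure. Ketoconazole (57 uM) defined 100% inhibition.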

Assay [12] deals with Cytochrome P450 2C19 (Homo sapiens) (UniProt P33261). Nature of the assay: qHTS Assay for Inhibitors and Substrates of Cytochrome P450 2C19 (AID 899; active = well fitted curve in the direction sought with a large enough effect; an effect the other way counts as inactive or inconclusive; also: % is scaled to controls: 0 for no effect and ±100 for the full control effect; nearly all actives have a fitted effect of over 60% in size). The note with it: recombinant CYP2C19, luciferin-H EGE luminescence; series mostly up to 11.4 µM. The gist of the method:
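In 50mM KPO4, the reaction held 5nM enzyme and KM-level (10uM) Luciferin-H EGE; it ran 60 min at 37C after NADPH regeneration and a 10 min compound preincubation. Luminescence values were scaled to 57uM ketoconazole as complete inhibition.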

Assay [13] is described as follows: qHTS Assay for Identification of Small Molecule Agonists for Hypoxia Response Element Signaling Pathway (AID 914; active = well fitted activation curve with a large enough effect in the signal ratio, with a control signal flat, not every such curve was filed as active; the % refers to the signal ratio; also: % of control where 0% means no effect). The note with it: ME-180 (cervical carcinoma) HRE-bla reporter, beta-lactamase ratio, CoCl2, 17 h; hits give high values. Summed up: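 Compounds in a titration series were added to ME-180 reporter cells alongside an EC50 level of CoCl2. After 17 hours, beta-lactamase activity was read as the 460nm/530nm emission ratio of CCF4, giving AC50 values.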

Sequence of 3',5'-cyclic-AMP phosphodiesterase 4B (Homo sapiens) (Q07343 whole entry, looked up): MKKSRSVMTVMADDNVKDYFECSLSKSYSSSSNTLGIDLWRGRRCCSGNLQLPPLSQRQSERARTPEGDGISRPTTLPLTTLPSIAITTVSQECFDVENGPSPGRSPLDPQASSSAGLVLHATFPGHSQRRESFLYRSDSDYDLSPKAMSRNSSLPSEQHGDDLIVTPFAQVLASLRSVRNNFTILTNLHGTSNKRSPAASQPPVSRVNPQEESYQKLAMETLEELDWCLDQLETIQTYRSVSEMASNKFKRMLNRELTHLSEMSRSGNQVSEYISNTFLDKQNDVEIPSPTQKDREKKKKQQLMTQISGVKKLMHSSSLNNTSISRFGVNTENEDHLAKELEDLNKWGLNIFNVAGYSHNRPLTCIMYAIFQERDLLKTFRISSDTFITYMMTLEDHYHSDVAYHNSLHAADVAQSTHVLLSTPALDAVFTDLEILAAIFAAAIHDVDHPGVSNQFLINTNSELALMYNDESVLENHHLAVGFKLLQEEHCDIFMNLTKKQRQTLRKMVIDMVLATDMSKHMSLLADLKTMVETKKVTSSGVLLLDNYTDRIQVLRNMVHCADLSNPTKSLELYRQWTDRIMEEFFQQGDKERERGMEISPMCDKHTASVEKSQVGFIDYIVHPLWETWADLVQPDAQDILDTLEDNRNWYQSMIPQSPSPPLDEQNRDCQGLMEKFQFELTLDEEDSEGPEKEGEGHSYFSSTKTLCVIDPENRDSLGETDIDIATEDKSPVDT
Sequence of Lysosomal acid glucosylceramidase (Homo sapiens) (P04062 whole entry, looked up): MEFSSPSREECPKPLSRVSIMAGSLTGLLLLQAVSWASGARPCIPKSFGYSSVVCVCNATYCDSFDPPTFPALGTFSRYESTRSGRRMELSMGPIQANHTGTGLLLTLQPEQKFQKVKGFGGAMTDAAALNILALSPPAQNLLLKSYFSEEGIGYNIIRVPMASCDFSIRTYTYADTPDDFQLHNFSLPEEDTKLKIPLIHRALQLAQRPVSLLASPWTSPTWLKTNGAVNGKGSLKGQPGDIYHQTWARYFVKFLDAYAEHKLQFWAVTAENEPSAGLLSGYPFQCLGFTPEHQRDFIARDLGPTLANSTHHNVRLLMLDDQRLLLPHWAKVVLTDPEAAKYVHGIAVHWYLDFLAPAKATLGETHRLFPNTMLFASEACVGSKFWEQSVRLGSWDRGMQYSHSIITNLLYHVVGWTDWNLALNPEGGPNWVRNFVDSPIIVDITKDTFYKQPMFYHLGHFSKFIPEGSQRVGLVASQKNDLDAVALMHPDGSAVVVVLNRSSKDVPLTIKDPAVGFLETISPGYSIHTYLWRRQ
Sequence of Glucocorticoid receptor (Homo sapiens) (P04150 whole entry, looked up, the tested form may be a part): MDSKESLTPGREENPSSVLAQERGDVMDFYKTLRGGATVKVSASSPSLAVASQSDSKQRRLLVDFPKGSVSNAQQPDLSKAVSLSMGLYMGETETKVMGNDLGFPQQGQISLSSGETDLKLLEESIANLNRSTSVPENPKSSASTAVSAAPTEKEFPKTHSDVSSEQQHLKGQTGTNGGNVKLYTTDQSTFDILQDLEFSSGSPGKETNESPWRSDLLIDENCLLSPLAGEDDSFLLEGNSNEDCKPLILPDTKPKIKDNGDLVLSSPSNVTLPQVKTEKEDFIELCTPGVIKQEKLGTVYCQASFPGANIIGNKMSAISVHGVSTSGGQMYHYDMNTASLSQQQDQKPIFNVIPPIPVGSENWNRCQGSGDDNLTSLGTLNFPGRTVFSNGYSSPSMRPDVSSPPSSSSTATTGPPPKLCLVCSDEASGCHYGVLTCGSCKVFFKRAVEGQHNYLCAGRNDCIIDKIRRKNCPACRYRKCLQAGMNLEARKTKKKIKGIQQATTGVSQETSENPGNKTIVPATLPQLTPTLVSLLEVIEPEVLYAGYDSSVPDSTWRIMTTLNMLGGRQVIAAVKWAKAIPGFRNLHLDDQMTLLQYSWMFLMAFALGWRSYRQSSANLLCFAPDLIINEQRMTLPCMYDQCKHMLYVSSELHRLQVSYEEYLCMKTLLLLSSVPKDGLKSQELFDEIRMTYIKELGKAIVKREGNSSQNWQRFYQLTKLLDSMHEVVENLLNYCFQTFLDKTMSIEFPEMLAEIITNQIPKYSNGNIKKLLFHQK
Sequence of Cytochrome P450 1A2 (Homo sapiens) (P05177 whole entry, looked up): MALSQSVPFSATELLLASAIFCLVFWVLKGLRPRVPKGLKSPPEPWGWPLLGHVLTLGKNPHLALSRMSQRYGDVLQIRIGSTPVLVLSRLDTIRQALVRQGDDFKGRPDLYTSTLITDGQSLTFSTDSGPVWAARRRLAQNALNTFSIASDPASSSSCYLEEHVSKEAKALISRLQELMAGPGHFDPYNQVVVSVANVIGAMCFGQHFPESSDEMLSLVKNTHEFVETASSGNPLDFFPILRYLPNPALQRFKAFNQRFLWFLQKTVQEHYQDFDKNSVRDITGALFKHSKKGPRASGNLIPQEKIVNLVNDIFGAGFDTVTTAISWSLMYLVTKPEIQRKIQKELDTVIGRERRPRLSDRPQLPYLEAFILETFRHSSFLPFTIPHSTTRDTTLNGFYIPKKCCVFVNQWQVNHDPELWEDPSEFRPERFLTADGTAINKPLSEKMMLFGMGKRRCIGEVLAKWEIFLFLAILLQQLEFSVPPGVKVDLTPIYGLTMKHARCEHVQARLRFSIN
Sequence of Cytochrome P450 3A4 (Homo sapiens) (P08684 whole entry, looked up): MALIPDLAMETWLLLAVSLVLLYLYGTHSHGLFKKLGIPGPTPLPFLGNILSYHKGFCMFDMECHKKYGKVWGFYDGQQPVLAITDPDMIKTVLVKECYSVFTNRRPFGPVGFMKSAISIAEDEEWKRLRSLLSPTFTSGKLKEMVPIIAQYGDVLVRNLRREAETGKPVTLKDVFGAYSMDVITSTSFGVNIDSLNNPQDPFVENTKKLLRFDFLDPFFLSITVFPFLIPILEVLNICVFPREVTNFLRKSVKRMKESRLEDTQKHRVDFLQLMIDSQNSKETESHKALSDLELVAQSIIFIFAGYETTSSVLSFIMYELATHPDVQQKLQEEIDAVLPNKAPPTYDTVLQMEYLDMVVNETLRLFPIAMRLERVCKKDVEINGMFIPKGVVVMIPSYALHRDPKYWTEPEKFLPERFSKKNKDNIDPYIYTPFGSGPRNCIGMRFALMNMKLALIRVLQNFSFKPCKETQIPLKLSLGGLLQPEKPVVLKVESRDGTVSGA
Sequence of Cytochrome P450 2C19 (Homo sapiens) (P33261 whole entry, looked up): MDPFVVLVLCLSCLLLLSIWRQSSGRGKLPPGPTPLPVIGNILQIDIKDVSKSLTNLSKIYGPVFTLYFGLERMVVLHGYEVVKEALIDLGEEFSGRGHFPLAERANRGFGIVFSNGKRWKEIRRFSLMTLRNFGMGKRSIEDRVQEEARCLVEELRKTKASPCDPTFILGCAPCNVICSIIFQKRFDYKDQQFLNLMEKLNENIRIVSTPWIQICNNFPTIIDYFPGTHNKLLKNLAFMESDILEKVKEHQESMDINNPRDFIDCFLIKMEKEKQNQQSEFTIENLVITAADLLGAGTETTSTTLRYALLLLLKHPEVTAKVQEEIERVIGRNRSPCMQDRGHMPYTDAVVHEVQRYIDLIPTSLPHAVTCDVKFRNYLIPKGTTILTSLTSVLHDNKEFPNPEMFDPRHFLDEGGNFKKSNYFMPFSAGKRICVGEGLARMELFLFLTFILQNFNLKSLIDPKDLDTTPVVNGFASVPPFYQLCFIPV

On to `CN1C[C@H](C(=O)N[C@@]2(C)O[C@@]3(O)[C@H]4CCCN4C(=O)[C@@H](Cc4ccccc4)N3C2=O)C=C2c3cccc4[nH]cc(c34)C[C@@H]21`, for which the Potency was above 11.4 µM in assay [1], 3.16 µM (active) in assay [3] and above 9.22 µM in assay [6]. Also, the activity change, negative = inhibition in assay [2] is 2.32%; in assay [4], -0.805%; in assay [7], -2.44% [at 11.4 µM]. For the same compound, the activity, negative = inhibition in assay [5] was 0.776%. In assay [8], the compound was called inactive.
For `O=P(O)(O)CCP(=O)(O)O`, the Potency in assay [1] was above 11.4 µM; in assay [9], above 46 µM; in assay [6], above 9.22 µM. Also, the activity change, negative = inhibition is -10.9% in assay [2], 7.15% in assay [4] and -1.32% [at 11.4 µM] in assay [7]. The activity, negative = inhibition in assay [5] was 11.8%. Also, the outcome in assay [8] was inactive.
As to `c1ccc2c([C@@H]3CCN(CCN4CCOCC4)C3)c[nH]c2c1`, the results for the Potency in assay [1], in assay [9] and in [6] were above 11.4 µM, above 46 µM and above 9.22 µM, respectively. Further, the activity change, negative = inhibition is -11.8% in assay [2] and 3.19% [at 11.4 µM] in [7]. Also, the Potency result in assay [3] is “inactive”. In addition, in assay [5], the activity, negative = inhibition is 0.702%. Further, the outcome in [8] was inactive.
As to `CCOC(=O)c1ccc2[nH]c(-c3ccc(S(=O)(=O)F)cc3)cc(=O)c2c1`, the figures for the Potency in assay [1], in assay [9] and in [6] were above 11.4 µM, above 46 µM and above 9.22 µM, respectively. For the same compound, the activity change, negative = inhibition in assay [2] was -7.65%; in assay [4] it was 25.8%; in assay [7], 3.3% [at 11.4 µM]. In addition, in [5], the activity, negative = inhibition was -0.749%. In addition, the compound was classed as inactive in assay [8].
Consider `NC[C@@H](Cc1ccccc1)P(=O)(O)O`, for which the Potency is above 11.4 µM in assay [1], above 46 µM in assay [9] and above 9.22 µM in assay [6]. Also, the figures for the activity change, negative = inhibition in [2] and in assay [4] were 11.5% and 4.85%, respectively. Further, in [3], the Potency entry was “inactive”. Moreover, the activity, negative = inhibition in assay [5] is 2.4%. For the same compound, the outcome in [8] was inactive.
In the case of `Nc1ccc(S(=O)(=O)c2ccc(NCN3C(=O)NC(=O)C(=O)C3=O)cc2)cc1`, the Potency in assay [1] is above 11.4 µM; in assay [6] it was above 9.22 µM; in [10] it was 2 µM (active). Further, the activity change, negative = inhibition is -11.3% in assay [2], 14.2% in assay [4] and 1.4% [at 11.4 µM] in assay [7]. The Potency entry in assay [3] and in assay [12] was “inactive” in each case. In addition, the activity, negative = inhibition in assay [5] was -4.49%. The compound was classed as inactive in assay [8]. The activity change, positive = activation in assay [11] is -78% [at 11.4 µM].
As for `N[C@@H](Cc1ccccc1)P(=O)(O)O`, the Potency in [1] is above 11.4 µM; in assay [9], above 46 µM; in [6] it was above 9.22 µM. Moreover, the activity change, negative = inhibition in assay [2] is -2.48%; in assay [4], 12.4%; in assay [7], 3.3% [at 11.4 µM]. In addition, the activity, negative = inhibition in assay [5] was -2.79%. Further, in assay [8], the call was inactive.
Consider `O=[As](O)(O)c1ccc(N=Nc2ccc(O)cc2)cc1`, for which the figures for the Potency in [1], in [9] and in assay [6] were above 11.4 µM, above 46 µM and above 9.22 µM, respectively. Also, the activity change, negative = inhibition in assay [2] is 3.33%; in assay [4], 9.82%; in assay [7], -2.48% [at 11.4 µM]. In addition, in assay [5], the activity, negative = inhibition was 3.63%. Moreover, the call in [8] was inactive. Further, the activation in assay [13] is 5.33%.
`C(=NCCN1CCOCC1)=NC1CCCCC1`: the values for the Potency in assay [1] and in assay [9] were above 11.4 µM and above 46 µM, respectively. Moreover, the activity change, negative = inhibition in assay [2] is -1.14%; in [4], 12.1%; in [7] it was 3.92% [at 11.4 µM]. For the same compound, the activity, negative = inhibition in assay [5] is 19.2%. Further, the call in [8] was inactive.
On to `O=C(O)[C@H](Cc1cnc[nH]1)N1C(=O)c2ccccc2C1=O`, for which the values for the Potency in assay [1] and in [6] were above 11.4 µM and above 9.22 µM, respectively. For the same compound, the figures for the activity change, negative = inhibition in assay [2], in [4] and in [7] were -8.47%, 7.47% and 41.7% [at 11.4 µM], respectively. For the same compound, the activity, negative = inhibition in [5] was 4.43%. For the same compound, the outcome in [8] was inactive.
As to `O=C(O)c1cccc([As]=[As]c2cccc(C(=O)O)c2)c1` (stereo not drawn), the Potency is above 11.4 µM in assay [1], above 46 µM in assay [9] and above 9.22 µM in [6]. The activity change, negative = inhibition in assay [2] is -0.316%; in assay [4], -6.47%; in assay [7] it was -0.547% [at 11.4 µM]. Moreover, the activity, negative = inhibition in assay [5] was 2.08%. Besides, in [8], the result was inactive.
For `Nc1nc(N)c(N=Nc2ccc([As](=O)(O)O)cc2)c(=O)[nH]1`, the results for the Potency in [1] and in [6] were above 11.4 µM and above 9.22 µM, respectively. For the same compound, the activity change, negative = inhibition in assay [2] is 6.48%; in assay [4], 5.43%; in assay [7], 5.04% [at 11.4 µM]. Further, the activity, negative = inhibition in assay [5] is 0.893%. In addition, the call in assay [8] was inactive.
As to `N[C@@H](Cc1c[nH]c2cc([N+](=O)[O-])ccc12)C(=O)O`, the Potency in assay [1] was above 11.4 µM; in [9], above 46 µM; in assay [6], above 9.22 µM. Moreover, the activity change, negative = inhibition in assay [2] was -8.44%; in [4] it was 5.87%. Moreover, the activity, negative = inhibition in [5] is 10.4%. Further, the outcome in assay [8] was inactive.
`c1cc(CCN2CCCCC2)ccn1`: the Potency was above 11.4 µM in assay [1], above 46 µM in assay [9] and above 9.22 µM in assay [6]. Besides, the activity change, negative = inhibition was 1.53% in [2], 7.13% in assay [4] and 1.02% [at 11.4 µM] in assay [7]. Besides, the activity, negative = inhibition in [5] is 6.27%. In addition, the result in [8] was inactive. In [11], the activity change, positive = activation is -36% [at 11.4 µM].
